Bioassay records from PubChem.
The entries come from a sample that favours hits as a whole.
Anesthetic bind – binds horse apoferritin like a general anesthetic. apoferritin/1-aminoanthracene competitive binding, fluorescence. Potency, µM (doses to about 77.5 µM), usual class: inhibitors. 0.074% of 350,000 active. AID 485281; also: nearly all actives have a fitted effect of over 20% in size
Target sequence (P02791 2-175 limits assumed): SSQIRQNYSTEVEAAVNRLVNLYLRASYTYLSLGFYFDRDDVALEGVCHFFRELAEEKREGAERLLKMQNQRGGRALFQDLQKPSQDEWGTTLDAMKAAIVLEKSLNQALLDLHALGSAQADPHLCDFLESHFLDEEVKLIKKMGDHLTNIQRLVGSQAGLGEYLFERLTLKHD
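Steps: apoferritin (10 uM) was premixed with half-saturated 1-AMA in PBS, compounds were pin-transferred, plates stood 10 min at room temperature, fluorescence was read at 380/535 nm, and curves were fitted with a Hill equation.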
N370S GC – inhibits or activates N370S mutant glucocerebrosidase. P04062. N370S GC spleen homogenate, 4MU-glucoside fluorescence. Potency, µM (series often up to 59.4 µM), usual class: inhibitors. 0.092% of 330,000 active. AID 2101
CBFb RUNX1 block – blocks binding between human CBF-beta and RUNX1; AID 1477; 230,000 tested, under 10 active; Potency, µM (doses to about 59.8 µM), usual class: inhibitors; Q01196+Q13951; AlphaScreen CBFb-His/RUNX1-biotin binding, biochemical
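Room-temperature protein-protein interaction test with 30 nM each of His-tagged CBF-beta and biotinylated RUNX1, 15 min with compound, then 90 min with nickel plus streptavidin beads. Signal read in AlphaScreen mode.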
ClpP mod – qHTS Assay for Activators of ClpP; ATP-dependent Clp protease proteolytic subunit (Bacillus subtilis (strain 168)), P80244; purified B. subtilis ClpP, FRET peptide cleavage, 20 min; Potency, µM (top dose mostly 57.5 µM); 1.9% of 340,000 active; AID 651965, 2013; active = well fitted falling curve with a large enough effect; inconclusive = small, poorly fitted or top-dose-only effect; inactive = no such curve, though single readings can be large or run the other way; also: the source files actives as falling curves though it sought activators and does not explain the sign; nearly all actives have a fitted effect of over 65% in size
Target sequence (P80244 whole entry, looked up): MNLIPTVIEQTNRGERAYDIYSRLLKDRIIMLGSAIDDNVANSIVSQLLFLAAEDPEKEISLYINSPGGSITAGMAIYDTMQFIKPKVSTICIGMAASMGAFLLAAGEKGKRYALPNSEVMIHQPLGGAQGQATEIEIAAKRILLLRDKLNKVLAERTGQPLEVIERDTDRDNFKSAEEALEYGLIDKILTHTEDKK
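ClpP 10 microg/mL final, pH 8 Tris/KCl buffer with BSA, glycerol, Tween-20; compound pinned in; FRET-FV substrate; RT 20 min; Ex320/Em430; ΔFRET vs ADEP 5.8 microM, DMSO, no enzyme.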
GRP78 ERSR act – inducers of ER stress response in human glioma cells; U87-MG GRP78 promoter luciferase reporter, 16 h; 0.02% of 420,000 active; Potency, µM, hits mostly activators; also: series mostly up to about 76 µM; nearly all actives have a fitted effect of over 35% in size
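ERSR induction read as luciferase luminescence (Bright-Glo, 10 min at room temperature) in stably transfected human U87-MG glioma cells exposed to compounds for 16 h, using GRP78 as sensor.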
Integrin act MD – activates integrin-mediated alleviation for muscular dystrophy; alpha7betagal myoblasts, beta-gal FDG fluorescence, 48 h; Potency, µM (top dose mostly 38.3 µM), hits mostly activators; 0.064% of 350,000 active; AID 624291; also: nearly all actives have a fitted effect of over 60% in size
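alpha7betagal+/- myoblasts (passage 13, 250/well) treated 48 h at 37C with compounds at 1:260 dilution of DMSO stock. Lysed, then beta-galactosidase activity read as FDG fluorescence (ex 480/em 540) after 30 min, with pre-read for autofluorescence.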
ClpP inh valid – inhibits B. subtilis ClpP protease, hit validation; shares compounds with ClpP mod; 40% of 470 active; Potency, µM (series often up to 57.5 µM), usual class: inhibitors; purified B. subtilis ClpP, FRET-FV substrate cleavage, 20 min; AID 743245; also: nearly all actives have a fitted effect of over 70% in size
A number is an active result; . = inactive; ? = inconclusive; / = no result shown; [ ] = another dose, or the depositor's remark. Unless noted, calls follow the shape of the dose curve; as a rule, active = well fitted curve in the direction sought with a large enough effect; inconclusive = small, poorly fitted or top-dose-only effect, or another doubt; inactive = no such curve, though single readings can be large; an effect the other way counts as inactive or inconclusive.

SMILES	Anesthetic bind	N370S GC	CBFb RUNX1 block	ClpP mod	GRP78 ERSR act	Integrin act MD	ClpP inh valid
COc1cc2c(cc1NC(=O)CN1CCN(S(=O)(=O)c3ccccc3F)CC1)oc1ccccc12	.	.	.	3.5µM	.	.	?
CC(=O)Nc1ccc(S(=O)(=O)Nc2nc3ccccc3nc2Nc2ccc3ccccc3c2)cc1	.	.	.	3.5µM	.	.	?
CC(C)CNC(=O)NC1C(NC(=O)NCC(C)C)N(C)C(=O)N1C (stereo not drawn)	.	.	.	.	.	.	.
O=C(Nc1cccc(NC(=O)c2ccc(-c3ccc(Br)cc3)o2)c1)c1ccccc1	.	.	.	.	.	.	22µM
CC1CCN(S(=O)(=O)c2ccc(NC(=O)c3cccs3)cc2)CC1	?	.	.	.	.	.	.
COc1ccc(-c2cc(C(=O)N(C)CC(=O)Nc3cccc(F)c3)c3ccccc3n2)cc1	/	.	/	6.3µM	.	.	24µM
N=c1n(CCCOc2ccc(F)cc2)c2ccccc2n1CC(N)=O	.	.	.	/	.	.	/
COc1ccc(NC(=O)c2cc3cc(OC)ccc3oc2=O)cc1	/	/	/	.	.	.	/
O=c1oc2ccccc2cc1-c1nc(-c2cccc(Cl)c2)cs1	.	/	/	4.5µM	.	/	?
CCOc1ccccc1/C=C/c1onc(C)c1S(=O)(=O)N1CCC(C(=O)N(CC)CC)CC1	.	.	/	?	.	.	/
Cc1cnc(C)c(-c2ccc3c(c2)CC(CNC(=O)Cc2c(C)[nH]c4ccccc24)O3)n1 (stereo not drawn)	/	/	/	/	.	/	/
O=C(Nc1ccc(F)cc1)N1CCN2C(=O)c3ccccc3C12c1ccccc1 (stereo not drawn)	.	.	.	4µM	.	.	.
O=C(CCc1ccc(S(=O)(=O)N2CCOCC2)cc1)N1CCc2ccccc2C1	.	.	.	.	.	.	.
Cc1cccc(NC(=O)CSc2cccc3cccnc23)c1C	.	.	/	/	.	.	/
COc1ccccc1C1CC(c2ccco2)=NN1c1ccccc1 (stereo not drawn)	.	?	?	3.5µM	.	.	27µM
COC(=O)Nc1c(-c2ccccc2)nc2ccccn12	.	.	.	7.9µM	.	.[7.66 µM]	27µM
O=CC(=O)c1ccc(F)cc1	/	/	/	.	.	/	/
CC1=C(c2ccc(C)c(C)c2)S(=O)(=O)N(Cc2ccc(C(=O)NC(C)c3ccccc3)cc2)C1=O (stereo not drawn)	.	/	/	5.6µM	/	/	34µM
COc1ccc(-c2nc(NC(=O)c3ccc(OCC(=O)Nc4ccc(F)cc4)c(OC)c3)sc2C)cc1	.	.	.	.	.	.	19µM
Fc1ccccc1NC(=S)Nc1ccc(Br)cc1	.	.	.	.	.	.	/
CCc1ccc(-n2nc3ccc(NC(=O)c4ccc5c(c4)OCO5)cc3n2)cc1	.	.	.	3.2µM	.	.	.
CCOc1ccc(-n2nc3ccc(NC(=O)c4ccc5c(c4)OCCO5)cc3n2)cc1	.	.	.	8.9µM	.	.	?
CNC(=O)c1ccsc1NC(=O)c1sc2ccccc2c1Cl	.	.	.[2.36 µM]	.	.	.	?
Nc1c(C(=O)Nc2ccccc2F)sc2nc(-c3cccnc3)ccc12	.	.	.	.	.	.	/
Cc1ccccc1C(=O)NC(C)c1nnc2n1CCN(Cc1ccccc1F)CC2 (stereo not drawn)	/	/	/	/	.	/	/
SMILES	Anesthetic bind	N370S GC	CBFb RUNX1 block	ClpP mod	GRP78 ERSR act	Integrin act MD	ClpP inh valid
CCCNC(=O)c1ccc(-c2nc3ccccc3s2)s1	.	.	.	2.8µM	.	.	24µM
O=C(c1cnsn1)N1CCOc2ccc(CN3CCOCC3)cc2C1	/	/	/	/	.	/	/
O=C(c1nc2nc(-c3cccs3)cc(C(F)(F)F)n2n1)N1CCN(Cc2ccccc2)CC1	.	.	.	2.5µM	.	.	24µM
CCc1ccc(NC(=O)COC(=O)c2ccccc2OCC(=O)N(C)C)cc1	/	/	/	.	.	/	/
COc1ccc(-c2cc(C)cc3c2OC(CNC(=O)c2cc(C(C)C)on2)C3)nn1 (stereo not drawn)	/	/	/	/	.	/	/
CCN(CC)CCN1CCn2c3c(c4cc(C)ccc42)CCCC31 (stereo not drawn)	.	.	.	.	.	.	/
COCCN1CCN(C(=O)c2cnn(-c3nccc(-c4ccco4)n3)c2C2CC2)CC1	/	/	/	/	.	/	/
COc1ccc2[nH]c(CCc3nc4c(OC)c(OC)ccc4[nH]3)nc2c1OC	/	/	/	.	.	/	/
c1ccc(-c2ccc(-c3cn4c(n3)CCC4)cc2)cc1	.	.	.	2.8µM	.	.	22µM
CCOC(=O)C1CCN(S(=O)(=O)c2ccc(NC(=O)OC)cc2)CC1	.	.	.	.	.	.	/
COc1ccc(N2CCN(C(=O)Cn3nnc(-c4cccs4)n3)CC2)cc1	.	.	.	.	.	.	/
COc1ccc2oc(=O)c(C(=O)Oc3ccc(NC(C)=O)cc3)cc2c1	.	.	.	.	.	.	.
CC1CN(C(=S)Nc2ccc(SC(F)F)cc2)CC(C)O1 (stereo not drawn)	.	.	/	/	.	.	/
Cc1ccc(CC(=O)N2CCN(c3cccc(C(F)(F)F)c3)CC2)cc1	.	.	.	10µM	.	.	.
